# Data as given in the antibiotic and cytotoxicity screens of Wong et al. (2023).
# The campaign covered roughly 39,000 compounds. About 3,300 (8.5%) were called active. Only a selection was taken, and actives are over-represented in it overall.
# Tested on: HepG2
# Assay: cytotoxicity call (relative viability < 0.9)
# Conditions: 10 µM
row,Structure (SMILES),cytotoxicity call
1,COc1ccc2c(c1)c(CC(=O)OCC(=O)O)c(C)n2C(=O)c1ccc(Cl)cc1,inactive
2,C[C@@H]1CN([C@H](C)CO)C(=O)Cc2cc(NC(=O)CCC(F)(F)F)ccc2O[C@H]1CN(C)Cc1ccc(C(=O)Nc2ccccc2N)cc1,inactive
3,COc1cccc2c1C(=O)c1c(O)c3c(c(O)c1C2=O)C[C@@](O)(C(=O)CO)C[C@@H]3O[C@H]1C[C@H](N)[C@H](O)[C@H](C)O1,active
4,C[C@@H]1CCCCO[C@H](CN(C)S(=O)(=O)c2ccc(F)cc2)[C@H](C)CN([C@H](C)CO)C(=O)c2cc(NC(=O)NC3CCCCC3)ccc2O1,inactive
5,C[C@H]1CN([C@@H](C)CO)C(=O)c2cccc(NS(=O)(=O)c3cn(C)cn3)c2O[C@@H]1CN(C)CC1CC1,inactive
6,COc1ccc(S(=O)(=O)Nc2ccc3c(c2)C(=O)N([C@H](C)CO)C[C@@H](C)[C@H](CN(C)Cc2ccc(Cl)c(Cl)c2)OCCCC[C@H](C)O3)cc1,active
7,NCc1cccc2c1OCCCO2,inactive
8,Cc1noc(C)c1S(=O)(=O)Nc1ccc2c(c1)CC(=O)N([C@H](C)CO)C[C@@H](C)[C@@H](CN(C)C(=O)Nc1ccccc1)O2,inactive
9,Cc1ccc(S(=O)(=O)Nc2ccc3c(c2)C(=O)N([C@H](C)CO)C[C@@H](C)[C@H](CN(C)Cc2ccc(C(F)(F)F)cc2)O3)cc1,active
10,Cc1noc(C)c1NC(=O)Nc1ccc2c(c1)C(=O)N([C@H](C)CO)C[C@H](C)[C@H](CN(C)C(=O)c1ccccc1)OCCCC[C@@H](C)O2,inactive
11,C[C@@H]1CN([C@H](C)CO)C(=O)c2cccc(NC(=O)Nc3ccc(C(F)(F)F)cc3)c2O[C@@H]1CN(C)Cc1ccc(C(=O)Nc2ccccc2N)cc1,inactive
12,COCC(=O)N1C[C@@H](C)[C@@H](OC)CN(C)C(=O)c2ccc(NC(=O)c3ccc(F)cc3)cc2OC[C@H]1C,inactive
13,C[C@@H]1CCCCO[C@H](CN(C)S(=O)(=O)c2ccc(Cl)cc2)[C@@H](C)CN([C@H](C)CO)C(=O)c2cc(NC(=O)CCC(F)(F)F)ccc2O1,inactive
14,CCCCCCCCCCCCCCCCOP(=O)([O-])OCC[N+](C)(C)C,inactive
15,COc1cc(NC(=O)c2cccc(-n3cc(NC(=O)Nc4cccc(C)c4)cn3)c2)cc(OC)c1OC,active
16,C[C@@H]1CN([C@@H](C)CO)C(=O)c2cc(NS(=O)(=O)c3ccccc3)ccc2O[C@H]1CN(C)Cc1ccc(Cl)c(Cl)c1,inactive
17,C[C@@H]1CN([C@H](C)CO)C(=O)c2cccc(NC(=O)C3CCOCC3)c2O[C@@H]1CN(C)S(=O)(=O)c1ccc(Cl)cc1,inactive
18,CN1CCN(C(=O)C[C@H]2CC[C@H]3[C@@H](COc4ccc(NC(=O)C5CCOCC5)cc4C(=O)N3C)O2)CC1,inactive
19,Cc1ccc(S(=O)(=O)Nc2ccc3c(c2)C(=O)N([C@H](C)CO)C[C@H](C)[C@@H](CN(C)C(=O)Nc2ccc4c(c2)OCO4)OCCCC[C@H](C)O3)cc1,inactive
20,CC(C)NC(=O)Nc1cccc2c1O[C@@H](CN(C)Cc1ccc(Oc3ccccc3)cc1)[C@H](C)CN([C@H](C)CO)C2=O,inactive
21,COc1ccc(S(=O)(=O)Nc2ccc3c(c2)C(=O)N([C@@H](C)CO)C[C@@H](C)[C@H](CN(C)C(=O)Nc2ccccc2)OCCCC[C@@H](C)O3)cc1,inactive
22,COc1ccc([Si](C)(C)[C@@H]2[C@@H](CC(=O)N(CCO)Cc3ccccc3)O[C@]3(C(=O)N(Cc4ccc(N5C(=O)c6cccc7cccc5c67)cc4)c4ccccc43)[C@H]2C)cc1,active
23,C[C@H](CO)N1C[C@H](C)[C@@H](CN(C)C(=O)Nc2cccc3ccccc23)OCCCC[C@H](C)Oc2ccc(NC(=O)Cc3ccccc3)cc2C1=O,inactive
